Screening results deposited in PubChem BioAssay by National Center for Advancing Translational Sciences (NCATS).
PLK1 PBD inh = inhibitors of human PLK1 polo-box domain binding | Potency, µM, inactives show max response, negative = inhibition, hits mostly inhibitors | Plk1 PBD binding of FITC phosphopeptide, fluorescence polarization | AID 720504 | 360,000 tested, 2.8% active | P53350; further: potency means the concentration at half of the fitted maximal effect; series mostly up to about 57 µM; nearly all actives have a fitted effect of over 65% in size
Target sequence (P53350 whole entry, looked up, the tested form may be a part): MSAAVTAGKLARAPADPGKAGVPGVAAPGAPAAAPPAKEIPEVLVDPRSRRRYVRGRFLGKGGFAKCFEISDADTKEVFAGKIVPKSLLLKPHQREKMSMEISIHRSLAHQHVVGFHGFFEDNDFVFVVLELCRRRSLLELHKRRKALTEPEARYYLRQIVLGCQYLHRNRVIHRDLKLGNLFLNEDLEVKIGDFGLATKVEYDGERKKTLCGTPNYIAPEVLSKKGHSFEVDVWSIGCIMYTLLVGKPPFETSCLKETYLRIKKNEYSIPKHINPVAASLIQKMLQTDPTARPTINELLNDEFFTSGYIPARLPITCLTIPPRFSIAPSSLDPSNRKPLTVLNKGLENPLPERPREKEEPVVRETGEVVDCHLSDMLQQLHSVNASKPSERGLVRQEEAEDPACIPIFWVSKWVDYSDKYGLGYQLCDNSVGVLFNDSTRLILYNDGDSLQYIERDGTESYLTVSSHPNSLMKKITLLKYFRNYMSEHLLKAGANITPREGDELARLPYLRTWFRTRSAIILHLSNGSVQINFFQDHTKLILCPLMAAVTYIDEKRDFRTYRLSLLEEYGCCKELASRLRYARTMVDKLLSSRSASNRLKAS
CCT chaperon mod = changes cytosolic chaperonin activity | purified chaperonin ATPase assay, HTRF ADP detection, 30 min | activity change, % (concentration not given with the values), hits read low | 360,000 tested, 0.3% active; in the data active means activity change below about -30%
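TRiC (40 or 20 nM final, by batch activity) in 30 mM Tris pH 7.4, 100 mM KCl, 5 mM MgCl2, 1 mM DTT was treated with compound at 76 uM single dose, then 10 uM ATP, 30 min at 37 °C. ADP was read by HTRF Transcreener.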
VDR inhibitor = blocks the human vitamin D receptor; VDR-SRC2-3 peptide fluorescence polarization, 2 h; 400,000 tested, 0.93% active; Potency, µM, inactives show max response, negative = inhibition, most hits filed as inhibitors; P11473; further: potency means the concentration at half of the fitted maximal effect
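VDR–SRC2-3 interaction, FP format. Cmpds 23 nl via pintool, brief spin, 2 h ambient incubation.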
Sfp inh = Sfp phosphopantetheinyl transferase inhibition; 310,000 tested, 3.5% active; Potency, µM, for the others: largest response in the series, negative = inhibition, most hits filed as inhibitors; Biochemical Sfp PPTase activity, qHTS; Q9F4F7;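 further: the enzyme is Sfp with the accession as filed and its product quenches rhodamine fluorescence; potency means the concentration at half of the fitted maximal effect; 0% = enzyme reaction without inhibitor and -100% = no enzyme wells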
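After 15 min at room temperature with compound, 15 nM Sfp received 5 uM rhodamine-CoA plus 12.5 uM BHQ-2-ybbR (50 mM Hepes pH 7.6, 10 mM MgCl2). Rate came from the fluorescence difference over 30 min, ex 525/em 598 nm.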
G9a inh = G9a (human) methyltransferase inhibition; Q96KQ7; G9a H3K9 monomethylation, AlphaScreen, 2 h; Potency, µM (titrated, usually from 102 µM), for the others: top-dose activity, negative = inhibition, most hits filed as inhibitors; 350,000 tested, 8.8% active; AID 504332; further: potency means the concentration at half of the fitted maximal effect; nearly all actives have a fitted effect of over 75% in size
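AlphaScreen detection with an anti-monomethyl H3K9 antibody quantified product after a 2 h room-temperature reaction containing 500 nM biotinylated H3K9 peptide, 20 µM SAM and 20 nM enzyme, which had been preincubated 15 min with compound.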
MmCpn inh = blocks the Methanococcus maripaludis chaperonin Mm-Cpn; purified Mm-Cpn ATPase, ADP Transcreener TR-FRET; Potency, µM (highest dose often 76.9 µM), for inactives: top-dose activity, negative = inhibition, most hits filed as inhibitors; 330,000 tested, 0.031% active; further: potency means the concentration at half of the fitted maximal effect; nearly all actives have a fitted effect of over 80% in size
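TR-FRET (320 nm excitation; 590 and 665 nm emission) reports ADP made from 10 uM ATP by 25 nM enzyme; compounds were preincubated 10 min, reaction run 30 min, both at 37°C.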
* = called active by the depositor; u = inconclusive; x = no result given; [ ] = remark or other dose. This is a sample that favours compounds with a hit; in the whole collection about 10% have one here. Unless noted, the call rests on the fitted dose curve; in most records, active means well fitted curve in the direction sought with a large enough effect; inconclusive means small, poorly fitted or top-dose-only effect, or another doubt; inactive means no such curve, though single readings can be large; an effect the other way counts as inactive or inconclusive. Unless noted, on the % scale 0 is the no-effect control and ±100 the full control effect.

SMILES | PLK1 PBD inh | CCT chaperon mod | VDR inhibitor | Sfp inh | G9a inh | MmCpn inh
O=C(NCc1ccco1)C1CC(c2c(Cl)cccc2Cl)=NO1 (configuration not stated) | -8.0% | -2.1 | -27.9% | 79.4µM* | u | -1.0%
CCOc1ccc(NC(=O)C2CCN(S(=O)(=O)c3c(C)noc3/C=C/c3cccs3)CC2)cc1 | x | x | -1.1% | x | -33.0%[59 µM] | x
O=S(=O)(Nc1nc(-c2sccc2Cl)cs1)c1cc(Cl)ccc1Cl | 16.8µM* | -4.5 | u | -23.5% | u | 1.9%
COc1cccc(OCC(O)CN2CCC(CN3C(=O)c4cccc5cccc(c45)C3=O)CC2)c1 (configuration not stated) | -15.7% | -20.8 | 12.3% | -2.7% | u | -7.0%
COC(=O)N1CC=CC1(C)C(=O)NCc1cc(F)cc(C(F)(F)F)c1 (configuration not stated) | -2.2% | -1.0 | -7.7% | 8.1% | 10.3% | -1.6%
O=c1c2cc(F)ccc2sn1-c1ccccc1Cl | 2.67µM* | -14.9 | x | x | x | x
CNc1oc(C)nc1S(=O)(=O)c1ccccc1 | u | -2.2 | -18.0% | 31.6µM* | u | 1.5%
Nc1n[nH]c(=S)n1-c1ccc(Cl)cc1 | 11.9µM* | 1.7 | u | 15.8µM* | 3.55µM* | 1.7%
O=C(Nc1ccccc1C(F)(F)F)C1CCN(c2nnc(-n3cccc3)s2)CC1 | x | x | -7.8% | x | -3.4%[59 µM] | x
CCCCCCC1CC(CCc2nc(=S)[nH][nH]2)C(=O)O1 (configuration not stated) | u | -4.8 | u | -28.9% | 1.58µM* | -0.2%
NC(=O)CSc1ncc2c(n1)-c1ccccc1N(Cc1cccc(F)c1)S2(=O)=O | x | x | 1.6% | x | 5.1%[59 µM] | x
O=C(COC(=O)/C=C/c1ccc([N+](=O)[O-])cc1)Nc1ccc(F)cc1 | -1.5% | -2.6 | -9.5% | x | -8.9%[12.7 µM] | -19.7%
Nc1ccccc1Nc1cc(-c2ccccc2)nn1-c1ccccc1 | -7.4% | 0.6 | -6.2% | -9.6% | 31.6µM* | -1.9%
Cc1cc(C)c(C)c(SCC(=O)Nc2oc(C)c3c(C)n[nH]c(=O)c23)c1C | u | 0.6 | -10.4% | x | 3.98µM* | -0.9%
C=CCOC(=O)Nc1c(C(=O)OC)[nH]c2ccccc12 | -6.4% | 0.4 | 6.1% | -9.1% | 50.1µM* | -0.7%
COc1ccc(NS(=O)(=O)c2ccc(F)c(Cl)c2)cn1 | u | -0.4 | 79.4µM* | 18.7% | 2.9% | -0.5%
COc1cc(OC)c(NC(=O)CC(C)S(=O)(=O)c2ccc3c(c2)NC(=O)CO3)cc1Cl (configuration not stated) | x | x | 5.2% | x | -30.5%[59 µM] | x
Cc1[nH]c2ccccc2c1C(c1ccncc1)N1CCCCC1 (configuration not stated) | u | -1.3 | -11.0% | 7.6% | 35.5µM* | -0.1%
COc1ccccc1C(=O)N/C(=C/c1cccc([N+](=O)[O-])c1)C(=O)Nc1cccc(C(=O)O)c1 | 29.9µM* | -1.7 | u | -7.7% | 2.2% | 0.8%
COc1ccc2c(c1)-c1nc(/N=C/c3cccc(OC)c3O)sc1CC2 | -11.5% | -1.0 | 7.7% | -1.5% | 17.8µM* | u
COc1ccc2c(CNCCc3cccs3)c(C(=O)O)n(Cc3ccccc3C)c2c1 | x | x | 7.8% | x | -21.0%[59 µM] | x
COC(=O)c1ccc(C(NC(=O)OCc2ccccc2)/C(F)=C/[C@@H](C)C(=O)NCc2cc(C)on2)cc1 (some centres not stated) | x | x | x | 9.3% | x | x
COc1cccc(CNS(=O)(=O)c2ccc(-c3cc(C(F)(F)F)on3)s2)c1 | x | x | 16.0% | x | 7.1%[59 µM] | x
CCN(CC)c1ccc(C(=O)O)cc1 | -7.1% | -2.4 | -16.5% | 0.4% | -17.4%[59 µM] | -4.8%
COc1ccc(CNC(=O)CN2C(=O)CSc3ccc(S(=O)(=O)N4CCCC4)cc32)cc1 | x | x | 17.7% | x | -5.2%[59 µM] | x
SMILES | PLK1 PBD inh | CCT chaperon mod | VDR inhibitor | Sfp inh | G9a inh | MmCpn inh
CN(C)c1ccc(C(CNS(=O)(=O)c2ccc(Cl)cc2)N2CCCC2)cc1 (configuration not stated) | x | x | 5.6% | x | u | x
Cc1cc(C)cc(OC(=O)CS(=O)c2ccc(C(F)(F)F)cc2[N+](=O)[O-])c1 (configuration not stated) | u | 0.5 | 20µM* | 5.5% | -23.2% | 1.8%
O=C(Nc1ccc(N2CCOCC2)cc1N1CCOCC1)c1ncoc1-c1cccc(F)c1 | -1.8% | -3.3 | 7.8% | -5.8% | 35.5µM* | -0.3%
CCC1CN(C(=O)N2CCC(C(=O)NCCC3=CCCCC3)CC2)c2ccccc2O1 (configuration not stated) | x | x | 5.5% | x | 0.4%[59 µM] | x
O=C(NNc1ccc(Cl)cc1)C1CCC1 | -13.1% | -36.0* | -24.4% | 11.7% | 17.8µM* | -1.8%
CCOC(=O)CSc1nc(N)c(C#N)c(-c2ccc(OCC)cc2)c1C#N | -10.2% | -10.2 | 17.6% | -17.3% | 44.7µM* | -27.1%
Cc1ccc(S(=O)(=O)c2nc(S(C)(=O)=O)sc2N2CCC(C)CC2)cc1 | u | 0.5 | -14.7% | -20.2% | 35.5µM* | -2.7%
O=C(NCCc1ccccc1)c1cccc(N2CCCC2=O)c1 | -11.7% | -0.3 | 5.3% | 7.3% | -4.3% | -2.4%
CN1CCN(c2ccc(S(=O)(=O)N3CCCCC3)cc2NC(=O)COc2cccc(Cl)c2)CC1 | 3.8% | -0.3 | -1.6% | x | 39.8µM* | -1.1%
COc1cccc(-n2c(SCC(=O)Nc3cccc(C)c3)nc3c([nH]c4ccccc43)c2=O)c1 | x | x | 17.3% | x | 5.7%[59 µM] | x
O=C1CSc2ccc(C(=O)N3CCCCC3)cc2N1 | 15µM* | -0.7 | x | x | x | x
COc1ccc(/C=N/NC(C)(C)C)c(OC)c1 | -24.3% | -3.7 | u | -13.0% | 12.6µM* | -2.7%
Cc1ccc(S(=O)c2ccc(NC(=O)C3CC3)cc2C#N)cc1 (configuration not stated) | 10.6µM* | -1.2 | 70.8µM* | 17.3% | 2.1% | 0.0%
CCN(CC(=O)Nc1c(F)cccc1F)C(=O)c1ccc(C(=O)c2ccccc2)cc1 | -13.4% | -1.4 | -1.2% | x | -1.1% | -1.1%
Cc1cccc2nc(COc3ccc(-c4ccccc4)cc3)cn12 | x | x | x | 44.7µM* | 10.1% | 4.5%
CC(C)C[C@@H](CC(=O)N[C@@H](CCCN)CC(=O)N[C@@H]1CCNC[C@H]1C(=O)N[C@H](CC(=O)N[C@@H](CCC(=O)O)CC(=O)O)Cc1ccccc1)NC(=O)[C@@H]1CNCC[C@H]1N | x | x | 3.1% | -16.3% | x | x
CCOc1ccc(C(=O)NCc2nc(-c3ccc(Cl)cc3)no2)cc1OCC | x | x | 0.7% | x | 5.4%[59 µM] | x
COc1ccc(-c2cc(C(F)(F)F)n3nc(C(=O)Nc4cc(C)on4)cc3n2)cc1OC | -4.5% | 1.5 | 13.4% | 8.2% | -31.6%[59 µM] | -0.1%
O=C(OC[C@@H]1O[C@@](O)(COC(=O)c2cccnc2)[C@H](OC(=O)c2cccnc2)[C@H]1OC(=O)c1cccnc1)c1cccnc1 | x | x | 1.4% | 6.2% | u | x
O=[N+]([O-])c1cccnc1N1CCC(c2cc(-c3ccc(Cl)cc3)n[nH]2)CC1 | -3.6% | -6.3 | 2.3% | u | 8.91µM* | 3.9%
N#Cc1cccc(CS(=O)(=O)c2nc3ccccc3s2)c1 | x | x | u | -9.5% | x | x
Cn1nnnc1SCC(=O)NCc1cc([N+](=O)[O-])ccc1O | -10.2% | -0.4 | -5.7% | 17.9% | -20.8% | -0.7%
